Compounds with a hit are over-represented: about 1.1% of the library has one in this group of screens.
mIDH1 inhibitor: blocks human mutant IDH1 R132H enzyme; Potency, µM (doses to about 76.6 µM), for inactives: at the top dose activity change, negative = inhibition, actives largely listed as inhibitors; O75874; AID 602179; IDH1-R132H enzyme, NADPH consumption, diaphorase/resazurin fluorescence; 390,000 tested, 0.093% active; note: potency is the fitted concentration of half-maximal effect; % is set by controls: 0 for no effect and ±100 for the full control effect; nearly all actives have a fitted effect of over 65% in size
Target sequence (O75874 whole entry R132H, stated change not applied): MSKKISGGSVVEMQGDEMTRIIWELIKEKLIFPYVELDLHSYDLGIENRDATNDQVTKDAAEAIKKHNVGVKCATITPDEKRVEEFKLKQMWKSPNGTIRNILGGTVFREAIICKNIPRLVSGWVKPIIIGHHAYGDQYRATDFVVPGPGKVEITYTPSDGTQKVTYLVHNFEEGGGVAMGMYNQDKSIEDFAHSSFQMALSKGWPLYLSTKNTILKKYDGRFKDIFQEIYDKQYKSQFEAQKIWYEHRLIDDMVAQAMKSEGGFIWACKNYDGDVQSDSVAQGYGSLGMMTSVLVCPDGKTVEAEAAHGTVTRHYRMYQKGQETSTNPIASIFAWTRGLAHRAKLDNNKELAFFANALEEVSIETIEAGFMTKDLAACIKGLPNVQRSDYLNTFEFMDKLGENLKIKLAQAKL
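IDH1-R132H (0.5 ug/mL) preincubated 30 min with compound, then NADPH (0.016 mM) and alpha-KG (2 mM) added; 80 min at RT, pH 7.5. Remaining NADPH coupled via diaphorase/resazurin to fluorescence (540/590 nm); concentration-response curves normalized to no-enzyme control.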
HTT cytoprotect: cytoprotection in Huntington HTT-Q103 PC12 cell model; PC12 HTT-Q103 induced, cytoprotection, ATP luminescence, 40 h; Potency, µM (doses to about 56.4 µM), for the others: cytoprotection (ATP increase), hits mostly activators; 230,000 tested, 0.14% active; AID 1471; note: potency is the fitted concentration of half-maximal effect; % of control where 0% means no effect; nearly all actives have a fitted effect of over 45% in size
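Readout: ATPlite luminescence (ATP level). Model: stable PC12, inducible Htt exon1 Q103-GFP. Inducer: tebufenozide, 100 nM final. Compounds: dose series. No G418 in medium.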
HTT aggregate: reduces HttQ103-GFP aggregates in PC12 cells | PC12 HttQ103-GFP aggregates, Acumen cytometry, 40 h | Potency, µM (titrated, usually from 46.1 µM), for the others: top-dose activity change, negative = inhibition, usual class: inhibitors | 220,000 tested, 1.1% active | AID 1688; note: potency is the fitted concentration of half-maximal effect; % is set by controls: 0 for no effect and ±100 for the full control effect; nearly all actives have a fitted effect of over 60% in size
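Aggregate formation scored by laser-scanning cytometer (488 excitation, 500–530 emission) in lysed PC12 cells expressing Q103-GFP after 100 nM tebufenozide induction; library tested in dose series, with ATPLite reagent added in the multiplex.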
NPSR antag: neuropeptide S receptor (human) antagonism, cAMP. Q6W5P4. CHO-NPSR cells, cAMP TR-FRET, antagonist mode. Potency, µM (doses to about 38.3 µM), for inactives: at the top dose activity change, negative = inhibition, most hits filed as inhibitors. 220,000 tested, 1% active; note: potency is the fitted concentration of half-maximal effect; % is set by controls: 0 for no effect and ±100 for the full control effect; nearly all actives have a fitted effect of over 50% in size
AT treatment: potential ataxia-telangiectasia treatment; 320,000 tested, 0.19% active; Potency, µM (highest dose often 57.5 µM), without a hit: at the top dose activation, actives largely listed as activators; F2112 A-T fibroblasts, KAP-1 phosphorylation AlphaLISA; neocarzinostatin DNA damage 30 min before lysis; note: potency is the fitted concentration of half-maximal effect; % of control where 0% means no effect; nearly all actives have a fitted effect of over 45% in size
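hTERT-immortalized A-T patient fibroblasts (F2112), 500 cells/well in OPTI-MEM, 1% FBS, got compounds for 60 min, then NCS for 30 min at 37C. Lysates were then assayed for phospho-KAP-1 by AlphaLISA (anti-pKAP1 donor, anti-KAP1 acceptor beads), 6 hr at 25C.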
Resorufin autofl: counter-screen for mutant IDH1 inhibitors: fluorescence interference; shares compounds with mIDH1 inhibitor; Resorufin detection reagent fluorescence interference, cell-free; inhibition of signal, % at 51.2 µM; 750 tested, under 10 active; AID 623980;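 note: 0% = wells with normal resorufin and full inhibition = wells lacking resorufin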
WT IDH1 inh: selectivity of mutant IDH1 inhibitors: human wild-type IDH1; Potency, µM (titrated, usually from 115 µM), inactives show at the highest dose activity change, negative = inhibition, actives largely listed as inhibitors; WT IDH1 enzyme, NADPH diaphorase/resazurin fluorescence; AID 623995; 750 tested, 9% active; shares compounds with mIDH1 inhibitor;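 note: potency is the fitted concentration of half-maximal effect; 0% = full WT IDH1 enzyme control and full inhibition = no enzyme wells; nearly all actives have a fitted effect of over 55% in size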
Target sequence (O75874 whole entry, looked up): as the sequence (O75874 whole entry R132H, stated change not applied) above, with H132R counted along it
IDH1 R132H conf: inhibits human mutant IDH1 enzyme in cherrypick confirmation; IDH1 R132H enzyme, NADPH diaphorase/resazurin fluorescence; 750 tested, 83% active; Potency, µM (series often up to 76.6 µM), for the others: at the highest dose activity change, negative = inhibition, hits mostly inhibitors; shares compounds with mIDH1 inhibitor; note: potency is the fitted concentration of half-maximal effect; nearly all actives have a fitted effect of over 50% in size
Numbers without * were called inactive; ? = inconclusive; . = not tested or not shown; [ ] = remark or other dose. Calls come from the whole dose curve; as a rule, active = well fitted curve in the direction sought with a large enough effect; inconclusive = small, poorly fitted or top-dose-only effect, or another doubt; inactive = no such curve, though single readings can be large; an effect the other way counts as inactive or inconclusive.

SMILES	mIDH1 inhibitor	HTT cytoprotect	HTT aggregate	NPSR antag	AT treatment	Resorufin autofl	WT IDH1 inh	IDH1 R132H conf
O=C(/C=C/c1cccc([N+](=O)[O-])c1)c1ccccc1	.	19.9%	.	.	.	.	.	.
c1ccc(N(c2ccccc2)c2nc(-n3ccnc3)nc(-n3ccnc3)n2)cc1	?	-54.4%	-6.3%	-25.1%[46.1 µM]	3.7%	1.5	-3.1%	25.1µM*
CCOc1cc(C2c3c(-c4ccccc4O)n[nH]c3C(=O)N2CCc2ccccc2)ccc1O (configuration not stated)	?	.	.	.	.	-3.1	9.3%	?
CO[C@H]1C[C@@H]2CC[C@@H](C)[C@@](O)(O2)C(=O)C(=O)N2CCCC[C@H]2C(=O)O[C@H]([C@H](C)C[C@@H]2CC[C@@H](O)[C@H](OC)C2)CC(=O)[C@H](C)/C=C(\C)[C@@H](O)[C@@H](OC)C(=O)[C@H](C)C[C@H](C)/C=C/C=C/C=C/1C	.	-51.5%	-20.7%	.	.	.	.	.
O=C(OCC1OC(OC(=O)c2cc(O)c(O)c(OC(=O)c3cc(O)c(O)c(O)c3)c2)[C@@H](OC(=O)c2cc(O)c(O)c(OC(=O)c3cc(O)c(O)c(O)c3)c2)C(OC(=O)c2cc(O)c(O)c(OC(=O)c3cc(O)c(O)c(O)c3)c2)C1OC(=O)c1cc(O)c(O)c(OC(=O)c2cc(O)c(O)c(O)c2)c1)c1cc(O)c(O)c(OC(=O)c2cc(O)c(O)c(O)c2)c1 (some centres not stated)	.	-69.2%	11.3%	.	.	.	.	.
CC(=O)Nc1ccc(NC(=O)C(c2ccccc2)N2Cc3ccccc3C2=O)cc1 (configuration not stated)	-9.7%	.	.	.	.	.	.	.
CCCC(=O)C1=C(c2cccc(OC)c2)N(C(=O)CCC)n2c(C)nnc2S1	44.7µM*	.	.	.	.	-6.7	170.1%	44.7µM*
CNC(=O)[C@@H]1O[C@@H](n2cnc3c(N)ncnc32)[C@@H](O)[C@H]1O	.	-12.2%[1.9 µM]	.	.	.	.	.	.
COc1ccccc1C(=O)/C=C/c1ccc(N2CCCCC2)c([N+](=O)[O-])c1	8.7%	11.0%[10 µM]	?	?	-8.2%	.	.	.
Cc1cc(N/N=C/c2cccc(Cl)c2)nc(-n2nc(C)cc2C)n1	0.5%	19.3%[10 µM]	2.3%[9.22 µM]	-33.4%	-4.1%	.	.	.
COC(=O)c1ccc(NC(=O)C(c2ccccc2)N2Cc3ccccc3C2=O)cc1 (configuration not stated)	?	.	.	.	.	-3.8	-1.1%	-6.0%
COc1cccc(N=NC2C(=O)N(C(N)=S)N=C2C)c1 (configuration not stated)	?	.	.	.	.	2.5	1.5%	-7.8%
Cc1ccccc1C1=C/C(=C(\SS/C(C(=O)c2ccc(OCC(=O)O)c(Cl)c2Cl)=C2\C=C(c3ccccc3C)SS2)C(=O)c2ccc(OCC(=O)O)c(Cl)c2Cl)SS1	11.7µM*	.	.	.	.	1.3	-0.3%	39.8µM*
CCc1cc2c(=O)n(Cc3ccco3)c(SCC(=O)N3CCCc4ccccc43)nc2s1	?	-20.4%	8.6%[9.22 µM]	?	4.0%	2.5	-2.1%	?
CC(C)c1ccc(C2c3c(-c4ccccc4O)n[nH]c3C(=O)N2Cc2ccncc2)cc1 (configuration not stated)	15.8µM*	.	.	.	.	-14.4	-4.1%	22.4µM*
Nc1nc(NC(=O)c2ccccc2)nn1-c1ccccc1	-9.8%	.	-2.3%	11.5%	5.0%	.	.	.
Cc1ccc(-c2nnn(CC(=O)N(c3ccccc3F)C(C(=O)NC3CCCC3)c3ccco3)n2)o1 (configuration not stated)	-2.2%	-0.4%[10 µM]	9.8%	-29.6%[46.1 µM]	4.3%	.	.	.
CC(=O)Nc1cccc(-n2cc3c(c2-c2ccccc2Cl)c(=O)n(C)c(=O)n3C)c1	?	.	.	.	.	0.3	0.4%	39.8µM*
Cc1c(Cl)cccc1NC(=O)CCS(=O)(=O)c1ccc2c(c1)CC(C)N2C(=O)C1CC1 (configuration not stated)	18.0%	.	.	.	.	.	.	.
C=CCOc1ccc(Br)cc1/C=C1/SC(=Nc2ccc(C(=O)O)cc2)NC1=O	52.1µM*	-2.9%	-10.2%	-33.7%	1.3%	9.2	70.8µM*	28.2µM*
O=C1c2ccccc2C(=O)C12OC(c1ccccc1)C1(C(=O)c3ccccc3C1=O)C2c1ccc([N+](=O)[O-])cc1 (configuration not stated)	2.3%	.	.	.	.	.	.	.
COc1ccc(CCNC(=O)c2ccnc(C(C)(C)C)c2)cc1OC	3.9%	.	.	.	.	.	.	.
COc1ccc(-c2cc(-c3ccccc3)nc(SCC(=O)Nc3nccs3)c2C#N)cc1	0.1%	9.4%[10 µM]	-5.7%	?	1.5%	.	.	.
CC(C)c1ccc(NC(=O)CN2C(=O)COc3ccc(S(=O)(=O)N4CCCCC4)cc32)cc1	-23.7%	.	.	.	.	.	.	.
CCCCC(NC(=O)CCc1c(C)c2cc3c4c(oc3c(C)c2oc1=O)CCCC4)C(=O)O (configuration not stated)	46.5µM*	.	.	.	0.3%	-7.6	-6.8%	25.1µM*
SMILES	mIDH1 inhibitor	HTT cytoprotect	HTT aggregate	NPSR antag	AT treatment	Resorufin autofl	WT IDH1 inh	IDH1 R132H conf
CC(=O)C1=C(c2ccccc2)N(C(C)=O)n2c(C)nnc2S1	29.3µM*	15.9%	-23.8%	-32.6%	-7.6%	-5.5	-130.3%	6.31µM*
CCN(CC)c1nn2c(=O)c(C(=O)NCc3cccc(C)c3)cnc2s1	-2.9%	.	.	.	.	.	.	.
CCO[C@@H]1OC(C(=O)Nc2ccccc2)=C[C@H](c2ccc(C(F)(F)F)cc2)[C@H]1CCCO	?	12.0%[10 µM]	13.9%[9.22 µM]	?	2.6%	-3.6	-4.3%	22.4µM*
O=C1/C(=C\c2ccc(Cl)c(Cl)c2)CN(C(=O)CCN2CCOCC2)C/C1=C/c1ccc(Cl)c(Cl)c1	?	.	.	.	.	-3.9	-3.8%	28.2µM*
CC[n+]1c(/C=C/N(C)c2ccccc2)oc2ccc(Cl)cc21	8.4%	-6.6%[10 µM]	5.0%	20.5%	15.4%	.	.	.
Cc1ccc(C(C(=O)NC2CCCCC2)N(Cc2ccco2)C(=O)Cc2c[nH]c3ccccc23)o1 (configuration not stated)	?	1.1%[10 µM]	-27.7%	?	-4.5%	4.0	4.9%	10µM*
O=C(COc1ccccc1-c1ccccc1)NCCN1C(=O)S/C(=C\c2cccnc2)C1=O	46.5µM*	23.4%[10 µM]	13.5%	-16.8%[46.1 µM]	3.6%	-3.1	-11.2%	28.2µM*
COC(=O)c1ccc(C2c3c(-c4ccccc4O)n[nH]c3C(=O)N2Cc2cccnc2)cc1 (configuration not stated)	?	.	.	.	.	4.8	0.4%	39.8µM*
Cc1ccccc1N(C(=O)Cc1c[nH]c2ccccc12)C(C(=O)NC1CCCCC1)c1ccco1 (configuration not stated)	?	19.7%[10 µM]	-2.1%	-11.0%	1.6%	-0.8	0.4%	12.6µM*
COc1cc2c(-c3ccc(O)cc3)nc3c(c(C)nn3-c3ccccc3)c2cc1OC	?	?	-20.6%	-21.8%	-5.7%	2.3	7.2%	11.2µM*
